Some test systems named below: NCI-H23 lung; NCI-H226 lung; NCI-H322M lung; HOP-62 NSCLC; NCI-H460 lung; HOP-92 NSCLC; NCI-H522 lung; A549/ATCC NSCLC; 786-0 renal; DU-145 prostate; K-562 leukemia; MALME-3M melanoma; MDA-MB-231 breast; RXF 393 renal; SF-268 CNS; SF-295 CNS; SF-539 CNS; UACC-257 melanoma; M14 melanoma; COLO 205 colon.
Test in all cases: NCI-60 one-dose screen, 48 h (100 = growth as untreated, 0 = no growth, -100 = all killed)
Holding throughout (settings): 10 µM unless noted

Compounds without any hit were thinned out: in the full panel of roughly 83,000, 20% have a hit.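 Cells were grown in 96-well plates and exposed to the test compound at a single concentration for 48 hours; results are reported as percent growth, with values below 10 considered active.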 Values without a mark were called inactive. Activity calls are given as the source filed them.

Regarding `O=C1Nc2ccccc2/C1=N\c1nnc(-c2ccccc2)o1`, the growth was 91.8% in the assay with NCI-H23 lung; 88.7% in the assay on NCI-H226 lung; 86.8% in the assay on NCI-H322M lung; 82.6% with HOP-62 NSCLC; 99.2% in the assay with NCI-H460 lung; 72.2% in the assay with HOP-92 NSCLC. For the same molecule, the growth is 88.4% with NCI-H522 lung; 103% with A549/ATCC NSCLC; 108% in the assay with 786-0 renal; 107% in the assay on DU-145 prostate; 103% in the assay with K-562 leukemia; 89.7% in the assay with MALME-3M melanoma. The growth in the assay with MDA-MB-231 breast is 82.9%; in the assay with RXF 393 renal, 92%; in the assay on SF-268 CNS it was 98.1%; with SF-295 CNS it was 92.8%; in the assay on SF-539 CNS, 97.8%; in the assay with UACC-257 melanoma, 100%. Besides, in the assay with M14 melanoma, the growth is 95.9%.

Take `Cc1ccc(S(=O)(=O)NCCCNc2nc(Nc3ccc(N4CCN(C)CC4)cc3)nc3ccsc23)cc1`: the growth is 75.6% in the assay on NCI-H23 lung; 117% in the assay on NCI-H226 lung; 52.7% in the assay on NCI-H322M lung; 97.1% in the assay with HOP-62 NSCLC; 18.5% in the assay on NCI-H460 lung; 49.6% with HOP-92 NSCLC. Also, the growth in the assay on A549/ATCC NSCLC is 37.1%; in the assay on 786-0 renal, -26.7% (active); in the assay on COLO 205 colon, -32.9% (active); in the assay on DU-145 prostate, 42.7%; in the assay on K-562 leukemia, 13.3%; in the assay on MALME-3M melanoma it was -87.9% (active). In addition, the growth was 23% in the assay with MDA-MB-231 breast; -59.3% (active) with RXF 393 renal; 42% with SF-268 CNS; -41.6% (active) in the assay with SF-295 CNS; -80.8% (active) in the assay on SF-539 CNS; -73.2% (active) in the assay with UACC-257 melanoma. Also, the growth in the assay on M14 melanoma is -69.6% (active).

`CCCCCCOC(=O)c1cc(-c2ccc(F)cc2)nc2ccccc12`: the growth was 90.3% with NCI-H23 lung; 91.2% in the assay with NCI-H226 lung; 94.9% with NCI-H322M lung; 94.4% in the assay with HOP-62 NSCLC; 103% in the assay on NCI-H460 lung; 65.9% in the assay with HOP-92 NSCLC. Besides, the growth is 101% in the assay on A549/ATCC NSCLC; 107% with 786-0 renal; 107% in the assay with COLO 205 colon; 105% in the assay on DU-145 prostate; 101% in the assay with K-562 leukemia; 97.1% with MALME-3M melanoma. Moreover, the growth in the assay with MDA-MB-231 breast is 85.6%; in the assay with RXF 393 renal, 96.8%; in the assay on SF-268 CNS, 96.1%; with SF-295 CNS, 98%; with SF-539 CNS, 99.9%; with UACC-257 melanoma, 99.1%. In addition, the growth with M14 melanoma is 96.9%.

In the case of `O=C(/C=C/c1ccc(Cl)c(Cl)c1)Nc1ncc(Cc2ccc(Cl)c(Cl)c2)s1`, the growth in the assay with NCI-H23 lung is 70.4%; in the assay with NCI-H226 lung, 70.7%; with NCI-H322M lung it was 58.5%; in the assay with HOP-62 NSCLC, 50.9%; in the assay on NCI-H460 lung, 28.3%; with HOP-92 NSCLC, 92.7%. For the same molecule, the growth in the assay with A549/ATCC NSCLC was 53.5%; in the assay on 786-0 renal, 78.8%; in the assay on COLO 205 colon, 4.63% (active); in the assay with DU-145 prostate, 49.5%; with K-562 leukemia, 15.3%; in the assay with MALME-3M melanoma, 79.8%. The growth was 97.1% with MDA-MB-231 breast; 104% with RXF 393 renal; 61.4% in the assay with SF-268 CNS; 7.58% (active) in the assay with SF-295 CNS; 60.5% in the assay on SF-539 CNS; 40.9% in the assay on UACC-257 melanoma. For the same molecule, the growth in the assay on M14 melanoma is -27.4% (active).

`O=c1nc(Nc2ccc([N+](=O)[O-])cc2O)sc2ccccc12`: the growth is 40.4% in the assay on NCI-H23 lung; 57.2% in the assay with NCI-H226 lung; 51.4% in the assay on NCI-H322M lung; 47% in the assay with HOP-62 NSCLC; 22.1% in the assay with NCI-H460 lung; -0.0775% (active) in the assay with HOP-92 NSCLC. The growth was 41.7% with A549/ATCC NSCLC; 37.7% with 786-0 renal; 96.5% in the assay with COLO 205 colon; 25.1% in the assay on DU-145 prostate; 12.9% in the assay with K-562 leukemia; 30.7% in the assay on MALME-3M melanoma. Also, the growth is 51.8% in the assay with MDA-MB-231 breast; 7.31% (active) in the assay on RXF 393 renal; 59.4% with SF-268 CNS; -34.2% (active) with SF-295 CNS; -36.5% (active) in the assay on SF-539 CNS; 65% with UACC-257 melanoma. In addition, the growth in the assay with M14 melanoma is 17.5%.

On to `O=C(CCCCCCNC(=O)C(O)(O)C(F)(F)F)Nc1ncc(-c2ccccc2)s1`, for which the growth with NCI-H23 lung is -1.99% (active); with NCI-H226 lung it was 14.9%; with NCI-H322M lung, 3.47% (active); in the assay on HOP-62 NSCLC it was -6.52% (active); with NCI-H460 lung, 2.92% (active); in the assay with HOP-92 NSCLC it was -19.4% (active). Besides, the growth in the assay on A549/ATCC NSCLC is -12.9% (active); in the assay with 786-0 renal it was 17.1%; in the assay on COLO 205 colon, -73.3% (active); with DU-145 prostate it was 3.28% (active); in the assay on K-562 leukemia it was 11.7%; in the assay with MALME-3M melanoma, 13.6%. Also, the growth with MDA-MB-231 breast is 15.9%; in the assay on RXF 393 renal, -48.5% (active); in the assay on SF-268 CNS, 1.35% (active); in the assay with SF-295 CNS, -35.1% (active); in the assay with SF-539 CNS, 13.9%; with UACC-257 melanoma, 20.8%. The growth with M14 melanoma is 14.3%.

Turning to `COc1ccc(-c2cc(-c3ccc(N4CCOCC4)cc3)n3c(n2)nc2ccccc23)cc1OC`, the growth with NCI-H23 lung was 98%; with NCI-H226 lung it was 85.7%; in the assay with NCI-H322M lung, 94.6%; in the assay with HOP-62 NSCLC, 94.8%; in the assay with NCI-H460 lung it was 86.3%; in the assay on HOP-92 NSCLC it was -4.32% (active). Besides, the growth in the assay on A549/ATCC NSCLC was 82.5%; in the assay on 786-0 renal, 84.7%; with COLO 205 colon, 108%; with DU-145 prostate it was 91.2%; with K-562 leukemia it was 68.9%; with MALME-3M melanoma, 93.3%. For the same molecule, the growth with MDA-MB-231 breast was 70.9%; with RXF 393 renal, 72.8%; with SF-268 CNS, 90.7%; in the assay with SF-295 CNS, 100%; in the assay on SF-539 CNS, 76.7%; with UACC-257 melanoma, 97.7%. Also, the growth in the assay with M14 melanoma is 93.1%.

For the molecule `Cc1ccc(OCc2occc2C(=O)N2CCOCC2)cc1`, the growth in the assay on NCI-H23 lung is 101%; in the assay with NCI-H226 lung it was 96.9%; with NCI-H322M lung, 106%; in the assay with HOP-62 NSCLC it was -95.9% (active); in the assay with NCI-H460 lung, 107%; with HOP-92 NSCLC, 103%. In addition, the growth in the assay with A549/ATCC NSCLC is 109%; in the assay on 786-0 renal, 98.7%; in the assay on COLO 205 colon, 117%; in the assay with DU-145 prostate, 103%; in the assay on K-562 leukemia, 98.9%; with MALME-3M melanoma, 102%. Moreover, the growth in the assay on MDA-MB-231 breast is 109%; in the assay with RXF 393 renal it was 99.8%; in the assay with SF-268 CNS it was 97.5%; with SF-295 CNS it was 96.3%; with SF-539 CNS, 100%; in the assay with UACC-257 melanoma it was 116%. In the assay on M14 melanoma, the growth is 99.3%.

The record behind these values is PubChem BioAssay (NCI).
